The record followed here is PubChem BioAssay AID1224921 (Broad Institute, 2016).

The structures appear in SMILES notation. In all, about 1,400 compounds went through this assay and about 350 (25%) were called active. Not shown: some 2% with an inconclusive outcome. No rule for the calls is given here. Not all results are given here. Measured potencies and affinities stand elsewhere.

The nature of the assay: inhibitors of Clostridioides difficile proliferation – 4-point retest, confirmation (AID 1224921).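 Also: plate controls were DMSO wells for no effect and levofloxacin 16 µg/mL wells for full effect.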 As to conditions: Clostridioides difficile clinical isolate growth, OD600, 24 h, stronger effect = lower value; at 30 µM unless noted.
For `CO[C@H]1CN(C)C(=O)c2cc(NC(=O)Nc3cccc(F)c3)ccc2OC[C@H](C)N(C)C[C@H]1C`, the max activity is -7.19% [at 0.5 µM] (inactive).

Regarding `COc1ccc([Si](C)(C)[C@H]2[C@H](CCO)O[C@@]3(C(=O)N(C)c4ccccc43)[C@@H]2C)cc1`, the max activity is 12.6% [at 8 µM] (inactive).

Regarding `CCCC#Cc1ccc2c(c1)O[C@@H](CN(C)Cc1ccncc1)[C@H](C)CN([C@H](C)CO)S2(=O)=O`, the max activity was 15.9% (inactive).

Consider `COc1cccc(S(=O)(=O)Nc2ccc3c(c2)[C@H]2C[C@@H](CC(=O)NC4CCCCC4)O[C@@H](CO)[C@H]2O3)c1`, for which the max activity is -11.1% [at 1.95 µM] (inactive). The same measure for `O=C(C[C@H]1C[C@H]2c3cc(NC(=O)Nc4ccc(C(F)(F)F)cc4)ccc3O[C@H]2[C@@H](CO)O1)NC1CCCCC1`: -14.7% [at 1.95 µM] (inactive). With `COc1ccc(S(=O)(=O)N(C)C[C@@H]2Oc3ccc(NC(=O)CCCN(C)C)cc3CC(=O)N([C@@H](C)CO)C[C@H]2C)cc1`, the max activity is -7.02% [at 1.95 µM] (inactive).

On to `CO[C@H]1CN(C)C(=O)c2cc(NC(=O)Nc3ccc(F)cc3)ccc2OC[C@@H](C)NC[C@@H]1C`, for which the max activity was -7.9% [at 0.5 µM] (inactive). The same measure for `CO[C@@H]1CN(C)C(=O)c2ccc(NC(=O)Nc3ccc4c(c3)OCO4)cc2OC[C@H](C)NC[C@H]1C`: -8.6% [at 0.5 µM] (inactive); for `CO[C@@H]1CN(C)C(=O)c2cc(NC(=O)Nc3ccc(F)cc3)ccc2OC[C@H](C)NC[C@H]1C`: -13.4% [at 1.95 µM] (inactive).

`CO[C@H]1CN(C)C(=O)c2cc(NC(=O)Nc3ccc(F)cc3)ccc2OC[C@H](C)NC[C@@H]1C`: the max activity is -22.1% (inactive). Regarding `CCC(=O)Nc1ccc2c(c1)C(=O)N(C)C[C@@H](OC)[C@@H](C)CN[C@@H](C)CO2`, the max activity is 6.81% [at 0.5 µM] (inactive).

For the molecule `C[C@@H]1CN([C@H](C)CO)C(=O)c2cc(NC(=O)Nc3ccc4c(c3)OCO4)ccc2O[C@H]1CN(C)Cc1ccccc1`, the max activity is 22.6% (inactive). As for `COc1ccc(NC(=O)N[C@H]2C=C[C@@H](CC(=O)NC3CCCCC3)O[C@H]2CO)cc1`, the max activity was -14.6% [at 1.95 µM] (inactive). Turning to `COc1ccc(CN(C)C[C@H]2OCCCC[C@@H](C)Oc3ccc(NC(=O)Nc4ccc(F)cc4)cc3C(=O)N([C@@H](C)CO)C[C@@H]2C)cc1`, the max activity is 19.8% [at 8 µM] (inactive). Take `COCC#Cc1ccc2c(c1)O[C@H](CN(C)C)[C@@H](C)CN([C@H](C)CO)S2(=O)=O`: the max activity was 7.09% (inactive).

As to `CO[C@H]1CN(C)C(=O)c2cc(NC(=O)c3ccccc3)ccc2OC[C@@H](C)N(C)C[C@@H]1C`, the max activity was -8.25% [at 8 µM] (inactive). For `C[C@@H]1CN([C@@H](C)CO)C(=O)c2c(c3ccccc3n2C)-c2ccccc2CO[C@@H]1CN(C)S(=O)(=O)c1cccc(F)c1` the value was 6.96% [at 8 µM] (inactive). For `C[C@H](CO)N1C[C@H](C)[C@H](CN(C)C(=O)[C@H](C)c2ccccc2)OCc2ccccc2-c2ccccc2C1=O`, the max activity is 12.5% [at 1.95 µM] (inactive). The same measure for `C[C@@H]1CN([C@@H](C)CO)C(=O)c2cccc(NC(=O)Nc3ccc(C(F)(F)F)cc3)c2O[C@H]1CN(C)C(=O)Nc1ccccc1`: 29.3% (inactive); for `C[C@@H]1CN([C@H](C)CO)C(=O)c2cccc(NC(=O)Nc3ccc(C(F)(F)F)cc3)c2O[C@@H]1CN(C)C(=O)Nc1cccc2ccccc12`: 40.5% [at 1.95 µM] (inactive). In the case of `C[C@@H]1CN([C@H](C)CO)C(=O)c2cccc(NC(=O)Nc3ccc(C(F)(F)F)cc3)c2O[C@H]1CN(C)C(=O)Nc1ccccc1`, the max activity is 25.7% [at 8 µM] (inactive).

For `C[C@@H]1CN([C@@H](C)CO)C(=O)c2cccc(NC(=O)Nc3ccc(C(F)(F)F)cc3)c2O[C@H]1CN(C)C(=O)Nc1cccc2ccccc12`, the max activity was 30.6% [at 1.95 µM] (inactive). The same measure for `C[C@H](CO)N1C[C@H](C)[C@@H](CN(C)C(=O)Nc2ccccc2)Oc2c(NC(=O)Nc3ccc(C(F)(F)F)cc3)cccc2C1=O`: 46.6% [at 8 µM] (inactive).

Consider `C[C@H]1CN([C@@H](C)CO)S(=O)(=O)c2ccc(-c3ccccc3F)cc2O[C@@H]1CN(C)Cc1ccncc1`, for which the max activity was 27% (inactive). For `C[C@H](CO)N1C[C@H](C)[C@@H](CN(C)C(=O)C2CCCCC2)Oc2ncc(-c3ccccc3F)cc2C1=O`, the max activity is -11.4% [at 8 µM] (inactive). For `C[C@H]1CN([C@@H](C)CO)C(=O)Cc2cc(NS(C)(=O)=O)ccc2O[C@H]1CN(C)Cc1ccccc1` the value was 10.4% (inactive); for `COc1ccccc1C(=O)Nc1ccc2c(c1)OC[C@@H](C)N(CC1CC1)C[C@@H](C)[C@H](OC)CN(C)C2=O`, 19.1% (inactive); for `CO[C@@H]1CN(C)C(=O)c2ccc(NC(=O)c3nc4ccccc4s3)cc2OC[C@@H](C)N(Cc2ccncc2)C[C@H]1C`, 30.6% (inactive). For `CCCC#Cc1ccc2c(c1)O[C@H](CN(C)Cc1ccncc1)[C@H](C)CN([C@H](C)CO)S2(=O)=O` the value was 6.31% (inactive). For `C[C@@H]1CN([C@H](C)CO)C(=O)c2cccc(NC(=O)Nc3ccc4c(c3)OCO4)c2O[C@H]1CN(C)S(=O)(=O)c1ccc(Cl)cc1`, the max activity is -12.1% [at 8 µM] (inactive).

With `CC(C)CC#Cc1ccc2c(c1)O[C@@H](CN(C)Cc1cccnc1)[C@H](C)CN([C@@H](C)CO)S2(=O)=O`, the max activity was 42% (inactive). As for `COc1ccccc1C#Cc1ccc2c(c1)O[C@H](CN(C)Cc1ccncc1)[C@@H](C)CN([C@@H](C)CO)S2(=O)=O`, the max activity was 48.6% (inactive).

As for `CCCNC(=O)N(C)C[C@@H]1Oc2cc(C#Cc3ccccn3)ccc2S(=O)(=O)N([C@@H](C)CO)C[C@H]1C`, the max activity was 9.97% (inactive). For `CO[C@H]1O[C@H](CO)[C@@H](OC(=O)Nc2ccc3c(c2)OCO3)[C@H](OC(=O)Nc2ccccc2)[C@H]1OC(=O)Nc1ccccc1` the value was 10.7% (inactive); for `CCC(=O)N[C@H]1C=C[C@@H](CC(=O)OC)O[C@@H]1CO`, -10.5% (inactive); for `CN1C(=O)c2cc(NC(=O)Cc3ccccc3)ccc2OC[C@H]2O[C@@H](CC(=O)NCC3CC3)CC[C@H]21`, -7.83% (inactive). For `O=C(C[C@@H]1C[C@@H]2c3cc(NC(=O)Nc4ccc(C(F)(F)F)cc4)ccc3O[C@@H]2[C@H](CO)O1)NCc1ccc(Cl)cc1` the value was 27.7% (inactive). For the molecule `CCC(=O)Nc1ccc2c(c1)OC[C@H](C)N(CC1CCCCC1)C[C@@H](C)[C@@H](OC)CN(C)C2=O`, the max activity is 8.81% (inactive).

For the molecule `CCCN1[C@@H]2c3ccc(-c4ccc(F)cc4)c(=O)n3C[C@@H]2[C@@H](CO)[C@@H]1C(=O)N[C@@H](C)c1ccccc1`, the max activity was -8.45% (inactive).

For `COc1ccccc1-c1ccc2c(c1)O[C@@H](CN(C)C(=O)c1ccccc1)[C@@H](C)CN([C@@H](C)CO)S2(=O)=O`, the max activity was 29.9% (inactive). Consider `COCC(=O)Nc1ccc2c(c1)OC[C@H](C)N(Cc1ccccc1)C[C@@H](C)[C@@H](OC)CN(C)C2=O`, for which the max activity is 5.39% (inactive). For `CCCC(=O)Nc1ccc2c(c1)C(=O)N(C)C[C@H](OC)[C@@H](C)CN(S(=O)(=O)c1cn(C)cn1)[C@@H](C)CO2` the value was -11.7% (inactive); for `C[C@H]1CCCCO[C@@H](CN(C)Cc2ccc(C(=O)O)cc2)[C@@H](C)CN([C@@H](C)CO)C(=O)c2cc(NC(=O)Nc3ccc4c(c3)OCO4)ccc2O1`, -7.43% (inactive); for `CCC(=O)N(C)C[C@@H]1Oc2cc(C#CCC3CCCC3)ccc2S(=O)(=O)N([C@H](C)CO)C[C@H]1C`, 29.4% (inactive). For `COc1cc(O)c2c(c1)oc(=O)c1c3cc(O)c(O)cc3oc21` the value was 14.5% (inactive); for `CNC(=O)C[C@@H]1CC[C@H]2[C@@H](COc3ccc(NC(=O)c4ccccc4F)cc3C(=O)N2C)O1`, -11.2% [at 1.95 µM] (inactive); for `CNC(=O)C[C@H]1CC[C@H]2[C@H](COc3ccc(NC(=O)c4ccccc4F)cc3C(=O)N2C)O1`, -13.3% [at 1.95 µM] (inactive). On to `O=C(Nc1ccc2c(c1)OCO2)N[C@@H]1C=C[C@H](CC(=O)N2CCN(c3ccccc3)CC2)O[C@H]1CO`, for which the max activity is 18.2% (inactive). Consider `CO[C@@H]1CN(C)C(=O)c2ccc(NC(=O)c3ccc(F)cc3)cc2OC[C@H](C)N(C(=O)CN(C)C)C[C@@H]1C`, for which the max activity was -20.6% [at 1.95 µM] (inactive). As for `CNC[C@H]1Oc2cc(-c3ccccc3F)ccc2S(=O)(=O)N([C@H](C)CO)C[C@H]1C`, the max activity was 25.6% (inactive). Consider `C[C@@H]1CN([C@H](C)CO)C(=O)Cc2cc(NC(=O)C3CC3)ccc2O[C@@H]1CN(C)Cc1ccc(-c2ccccc2)cc1`, for which the max activity is 43.1% [at 35 µM] (inactive). With `CC(C)C#Cc1ccc2c(c1)O[C@H](CN(C)Cc1ccncc1)[C@@H](C)CN([C@H](C)CO)S2(=O)=O`, the max activity was 51.9% (inactive). For `CO[C@H]1CN(C)C(=O)c2cc(NC(=O)Nc3ccccc3F)ccc2OC[C@@H](C)N(CC2CC2)C[C@@H]1C` the value was -19.6% [at 1.95 µM] (inactive); for `CO[C@@H]1CN(C)C(=O)c2ccc(NC(C)=O)cc2OC[C@@H](C)N(Cc2cccc(F)c2)C[C@@H]1C`, 16.8% (inactive). In the case of `CCS(=O)(=O)Nc1ccc2c(c1)C(=O)N(C)C[C@@H](OC)[C@H](C)CN(CC1CCCC1)[C@H](C)CO2`, the max activity is -10.9% [at 1.95 µM] (inactive).

Take `C[C@@H]1CN([C@H](C)CO)S(=O)(=O)c2ccc(C#CCC3CCCC3)cc2O[C@H]1CN(C)C(=O)CC1CC1`: the max activity is 15.9% (inactive). On to `COc1cccc(NC(=O)N[C@H]2CC[C@H](CC(=O)Nc3ccc(-c4ccccc4)cc3)O[C@H]2CO)c1`, for which the max activity was 32.5% (inactive).
